Laboratory results: PubChem BioAssay (NCATS)
Where “and” joins values, the source holds several entries; their conditions need not be identical. Equal values may be shown once. Results filed as inconclusive are left out. Where a call stands in place of a potency, no number is given. Calls of active or inactive are those of the source. Unless noted, the call rests on the fitted dose curve; in most records, active means well fitted curve in the direction sought with a large enough effect; inconclusive means small, poorly fitted or top-dose-only effect, or another doubt; inactive means no such curve, though single readings can be large; an effect the other way counts as inactive or inconclusive.

What was measured:
[1] = qHTS Screen of the MIPE 4.0 Collection Against Ewings Sarcoma (RDES) (AID 1259252); further: nearly all actives have a fitted effect of over 35% in size; further: potency means the concentration at half of the fitted maximal effect
Summary of the method: (§1)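 Dose series incubated 48 h with cells in RPMI plus 5% FBS, glutamine and penicillin/streptomycin; cell viability then quantified via CellTiter-Glo.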

[2] = qHTS Screen of the MIPE 4.0 Collection Against Ewings Sarcoma (TC32) (AID 1259256); further: nearly all actives have a fitted effect of over 45% in size; further: potency means the concentration at half of the fitted maximal effect
Summary of the method: as §1

[3] = qHTS Screen of the MIPE 4.0 Collection Against Ewings Sarcoma (TC71) (AID 1259253); further: nearly all actives have a fitted effect of over 40% in size; further: potency means the concentration at half of the fitted maximal effect
Summary of the method: as §1

[4] = qHTS Screen of the MIPE 4.0 Collection Against Ewings Sarcoma (EW8) (AID 1259255); further: nearly all actives have a fitted effect of over 35% in size; further: potency means the concentration at half of the fitted maximal effect
Summary of the method: as §1

[5] = P-glycoprotein substrates identified in KB-8-5-11 adenocarcinoma cell line, qHTS therapeutic library screen (AID 1346987); further: nearly all actives have a fitted effect of over 65% in size; further: potency means the concentration at half of the fitted maximal effect
Summary of the method: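 Human cervical adenocarcinoma KB-8-5-11 cells, selected in colchicine to over-express P-gp and assayed without it, were exposed for 72 h to titrated compounds. An ATP-based luminescent viability signal gave AC50.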

[6] = NS1 protein of Zika virus - qHTS assay to identify small molecule inhibitors in human HEK 293 cells (AID 1347053); further: nearly all actives have a fitted effect of over 55% in size; further: potency means the concentration at half of the fitted maximal effect
Summary of the method: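 Readout was TR-FRET using paired anti-NS1 antibodies after 24 h infection of HEK 293 cells with ZIKV MR766 (MOI = 0.5). Compound preceded virus by 1 h; reduced signal reflects lower NS1 expression.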

[7] = qHTS of pediatric cancer cell lines to identify multiple opportunities for drug repurposing: Primary screen for TC32 cells (AID 1347089); further: nearly all actives have a fitted effect of over 60% in size; further: potency means the concentration at half of the fitted maximal effect
Summary of the method: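 In the primary qHTS, MIPE compounds were tested at 11 concentrations (0.78 nM to 46 µM) and NPC compounds at 8 (0.59 nM to 46 µM) on TC32 cells for 48 h. CellTiter-Glo luminescence gave viability.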

[8] = qHTS of pediatric cancer cell lines to identify multiple opportunities for drug repurposing: Primary screen for DAOY cells (AID 1347090); further: nearly all actives have a fitted effect of over 55% in size; further: potency means the concentration at half of the fitted maximal effect
Summary of the method: (§2)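 Viability measured as metabolically active cells via CellTiter-Glo luminescence following 48 hours of compound exposure, 11-point dilutions in confirmatory testing. 500-1,000 cells/well plated 5 hours before dosing; controls were DMSO and 2.3 µM bortezomib.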

[9] = qHTS of pediatric cancer cell lines to identify multiple opportunities for drug repurposing: Primary screen for SJ-GBM2 cells (AID 1347091); further: potency means the concentration at half of the fitted maximal effect
Summary of the method: as §2

[10] = P-glycoprotein substrates identified in KB-3-1 adenocarcinoma cell line, qHTS therapeutic library screen (AID 1346986); further: nearly all actives have a fitted effect of over 60% in size
Summary of the method: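 Viability by CellTiter-Glo after 72 h compound exposure at 37 degree C, 5% CO2. Cytotoxic call: curve class -1.1 to -2.4, maximum response >50%, AC50 < 10 uM, compared across KB-3-1 and P-gp-overexpressing KB-8-5-11.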

[11] = target: Atrial natriuretic peptide receptor 1 (Homo sapiens) (UniProt P16066); experiment: Natriuretic polypeptide receptor (hNpr1) antagonism - Pilot screen (AID 1347049; calls by dose curve;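 further: agonist-evoked cGMP luminescence read 20 min after hNppA addition; series mostly up to about 58 µM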)
Summary of the method: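 cGMP-sensor HEK293/hNpr1 cells, 1500/well, plated overnight at 37C. 2% GloSensor reagent, 2 h RT. Compound (23 nL pin transfer) 30 min RT, baseline luminescence pre-read. 0.1 nM hNppA, 20 min RT, post-read.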

[12] = target: T1, Tyrosine-protein phosphatase non-receptor type substrate 1 (Homo sapiens) + Leukocyte surface antigen CD47 (Homo sapiens) (UniProt P78324+Q08722); experiment: CD47-SIRPalpha protein protein interaction - LANCE assay qHTS validation (AID 1347057; active means well fitted curve in the direction sought with a large enough effect in the signal ratio, with a control signal flat, not every such curve was filed as active; the % refers to the signal ratio; further: series mostly up to about 38 µM)
Summary of the method: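 Inhibition of soluble CD47/SIRPalpha ectodomain association by titrated compounds, measured as 665/615 nm time-resolved FRET ratio after sequential 30 min room-temperature incubations.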

[13] = target: T1, Tyrosine-protein phosphatase non-receptor type substrate 1 (Homo sapiens) + Leukocyte surface antigen CD47 (Homo sapiens); experiment: CD47-SIRPalpha protein protein interaction - Alpha assay qHTS validation (AID 1347059);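 further: bead proximity luminescence from CD47 binding SIRPalpha after compound preincubation with SIRPalpha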
Summary of the method: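 SIRPalpha-biotin 25 nM + cpd, 30 min RT, dark; add CD47-His 12.5 nM, 30 min; add Ni-NTA/SAV beads 10 ug/mL, 30 min; AlphaScreen. Buffer PBS pH 7.4 + 0.05% IGEPAL CA-630. Non-biotinylated SIRPalpha as control inhibitor.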

[14] = target: Parathyroid hormone/parathyroid hormone-related peptide receptor (Homo sapiens) (UniProt Q03431); experiment: qHTS for PTHR1 Agonists: Optimization Screen against the NCGC LOPAC library (AID 1347079);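 further: GloSensor cAMP luminescence in HEK-293 GP2 cells expressing human PTHR1 with IBMX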
Summary of the method: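 Signal increase flags agonism. GP2 cells, derived from HEK-293, express human PTHR1 and a GloSensor cAMP construct.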

T1 sequence (P78324 whole entry, looked up, the tested form may be a part): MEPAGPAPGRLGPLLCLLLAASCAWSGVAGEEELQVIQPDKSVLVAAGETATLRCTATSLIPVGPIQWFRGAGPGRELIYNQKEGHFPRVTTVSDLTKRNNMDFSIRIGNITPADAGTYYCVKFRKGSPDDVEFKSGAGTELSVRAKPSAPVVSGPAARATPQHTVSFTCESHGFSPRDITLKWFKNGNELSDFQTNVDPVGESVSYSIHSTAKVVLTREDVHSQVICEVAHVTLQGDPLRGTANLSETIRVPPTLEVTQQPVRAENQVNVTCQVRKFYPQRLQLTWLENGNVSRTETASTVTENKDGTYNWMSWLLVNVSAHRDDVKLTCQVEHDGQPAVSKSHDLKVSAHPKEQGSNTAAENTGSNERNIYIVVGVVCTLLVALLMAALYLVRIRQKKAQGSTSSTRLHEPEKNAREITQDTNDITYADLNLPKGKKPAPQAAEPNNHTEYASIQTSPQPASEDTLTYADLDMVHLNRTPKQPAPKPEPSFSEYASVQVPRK
T1 sequence (Q08722 whole entry, looked up, the tested form may be a part): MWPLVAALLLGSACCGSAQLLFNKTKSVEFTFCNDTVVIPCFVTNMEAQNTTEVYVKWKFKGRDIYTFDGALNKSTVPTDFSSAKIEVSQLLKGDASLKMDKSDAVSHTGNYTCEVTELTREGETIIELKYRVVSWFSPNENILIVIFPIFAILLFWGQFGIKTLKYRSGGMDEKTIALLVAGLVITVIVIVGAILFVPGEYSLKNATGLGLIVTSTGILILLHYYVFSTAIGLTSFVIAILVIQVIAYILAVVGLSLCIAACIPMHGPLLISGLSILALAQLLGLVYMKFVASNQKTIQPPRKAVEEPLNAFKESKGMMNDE
Chain of Parathyroid hormone/parathyroid hormone-related peptide receptor (Homo sapiens) (Q03431 whole entry, looked up): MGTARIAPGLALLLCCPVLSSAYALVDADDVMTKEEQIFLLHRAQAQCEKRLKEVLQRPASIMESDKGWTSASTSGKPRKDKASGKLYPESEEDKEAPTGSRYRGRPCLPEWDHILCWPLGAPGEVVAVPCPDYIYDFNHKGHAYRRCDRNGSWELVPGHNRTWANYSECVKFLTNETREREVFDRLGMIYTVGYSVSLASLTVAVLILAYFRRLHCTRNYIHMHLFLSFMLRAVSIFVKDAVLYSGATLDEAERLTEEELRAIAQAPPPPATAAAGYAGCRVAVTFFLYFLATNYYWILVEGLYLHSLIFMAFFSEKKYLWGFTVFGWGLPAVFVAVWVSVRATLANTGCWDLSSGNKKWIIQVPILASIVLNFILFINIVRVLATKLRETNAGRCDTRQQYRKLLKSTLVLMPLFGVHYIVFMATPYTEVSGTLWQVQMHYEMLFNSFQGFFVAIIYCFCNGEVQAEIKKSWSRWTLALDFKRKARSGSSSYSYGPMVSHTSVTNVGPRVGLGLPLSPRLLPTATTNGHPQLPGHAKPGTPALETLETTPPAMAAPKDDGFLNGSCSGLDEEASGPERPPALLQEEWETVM
Chain of Atrial natriuretic peptide receptor 1 (Homo sapiens) (P16066 whole entry, looked up): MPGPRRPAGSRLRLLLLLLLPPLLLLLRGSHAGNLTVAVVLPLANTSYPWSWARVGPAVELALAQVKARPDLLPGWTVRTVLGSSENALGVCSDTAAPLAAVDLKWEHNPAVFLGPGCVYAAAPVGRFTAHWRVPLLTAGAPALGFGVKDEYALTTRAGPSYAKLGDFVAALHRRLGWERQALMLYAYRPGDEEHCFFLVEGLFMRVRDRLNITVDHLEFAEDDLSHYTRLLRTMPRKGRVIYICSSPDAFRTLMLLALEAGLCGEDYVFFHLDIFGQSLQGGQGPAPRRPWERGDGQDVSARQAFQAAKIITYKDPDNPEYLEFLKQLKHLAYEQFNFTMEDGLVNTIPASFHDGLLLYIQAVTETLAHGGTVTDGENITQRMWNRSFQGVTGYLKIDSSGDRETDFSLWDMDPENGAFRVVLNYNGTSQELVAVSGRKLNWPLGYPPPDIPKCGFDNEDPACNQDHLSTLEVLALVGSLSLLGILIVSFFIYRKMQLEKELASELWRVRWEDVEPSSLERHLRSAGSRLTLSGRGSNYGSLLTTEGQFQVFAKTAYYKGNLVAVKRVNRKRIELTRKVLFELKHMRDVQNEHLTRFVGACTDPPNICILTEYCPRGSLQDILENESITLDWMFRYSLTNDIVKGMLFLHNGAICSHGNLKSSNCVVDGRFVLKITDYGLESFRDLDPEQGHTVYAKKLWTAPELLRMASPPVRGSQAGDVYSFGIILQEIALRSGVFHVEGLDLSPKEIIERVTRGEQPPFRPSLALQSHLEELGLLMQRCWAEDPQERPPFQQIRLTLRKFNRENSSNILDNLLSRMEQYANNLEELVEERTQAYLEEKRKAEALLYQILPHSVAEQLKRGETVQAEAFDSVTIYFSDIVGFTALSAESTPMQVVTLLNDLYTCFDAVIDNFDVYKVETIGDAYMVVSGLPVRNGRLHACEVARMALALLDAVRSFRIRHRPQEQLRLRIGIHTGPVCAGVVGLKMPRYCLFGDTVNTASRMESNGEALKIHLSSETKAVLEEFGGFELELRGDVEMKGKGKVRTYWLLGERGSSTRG

Question: For `Clc1ccc(CCC(Cn2ccnc2)Sc2c(Cl)cccc2Cl)cc1` (stereo unspecified), which Potency [1] is on record?
Answer: inactive

Question: What about the Potency [2] of the same compound?
Answer: inactive

Question: What does the source list for `CC(C)(C)COc1ccc(-n2cc(C(=O)O)cn2)cc1C#N`?
Answer: Potency [1]: inactive; Potency [3]: inactive; Potency [4]: inactive; Potency [2]: inactive; Potency [5]: inactive; Potency [6]: inactive; Potency [7]: inactive; Potency [8]: inactive; Potency [9]: inactive

Question: For `O=C(CCN1CCN(C(=O)OCc2cc(Cl)cc(Cl)c2)CC1)c1ccc2[nH]c(=O)oc2c1`, which Potency [1] is on record?
Answer: inactive

Question: And the Potency [3]?
Answer: inactive

Question: And the Potency [4]?
Answer: inactive

Question: And the Potency [2]?
Answer: inactive

Question: What about the Potency [5] of the same compound?
Answer: inactive

Question: What about the Potency [6] of the same compound?
Answer: inactive

Question: And the Potency [7]?
Answer: inactive

Question: What about the Potency [8] of the same compound?
Answer: inactive

Question: What about the Potency [9] of the same compound?
Answer: inactive

Question: With `COc1cccc(-c2cc(=O)c3ccccc3o2)c1N` as the compound, how does the Potency [1] read?
Answer: inactive

Question: What about the Potency [4] of the same compound?
Answer: inactive

Question: And the Potency [10]?
Answer: inactive

Question: And the Potency [5]?
Answer: inactive

Question: What about the outcome [11] of the same compound?
Answer: inactive

Question: What about the Potency [6] of the same compound?
Answer: inactive

Question: What about the outcome [12] of the same compound?
Answer: inactive

Question: What about the outcome [13] of the same compound?
Answer: inactive

Question: And the outcome [14]?
Answer: inactive

Question: What about the Potency [9] of the same compound?
Answer: inactive

Question: Which results are given for `c1ccc2c(Cc3c[nH]c4ccccc34)c[nH]c2c1`?
Answer: Potency [1]: 2.64 µM (active); Potency [3]: 4.18 µM (active); Potency [4]: 14.8 µM (active); Potency [2]: 4.18 µM (active); Potency [6]: inactive; Potency [8]: 3.72 µM (active)

Question: With `CN1[C@@H]2CCC[C@@H]1CC(NC(=O)c1nn(C)c3ccccc13)C2` (stereo partly specified) as the compound, how does the Potency [5] read?
Answer: inactive

Question: What about the Potency [7] of the same compound?
Answer: inactive

Question: What about the Potency [8] of the same compound?
Answer: inactive

Question: And the Potency [9]?
Answer: inactive

Question: With `O=c1c(O)c(-c2ccc(O)cc2)oc2cc(O)cc(O)c12` as the compound, how does the Potency [1] read?
Answer: 16.6 µM (active)

Question: What about the Potency [3] of the same compound?
Answer: 18.7 µM (active)

Question: And the Potency [4]?
Answer: 11.8 µM (active)

Question: What about the Potency [10] of the same compound?
Answer: inactive

Question: And the Potency [5]?
Answer: inactive

Question: What about the Potency [6] of the same compound?
Answer: inactive

Question: What about the Potency [7] of the same compound?
Answer: inactive

Question: And the Potency [9]?
Answer: 14.8 µM (active)

Question: With `NC(=O)c1cccc2[nH]c(-c3ccc([C@H]4CCCN4)cc3F)nc12` as the compound, how does the Potency [1] read?
Answer: 7.43 µM (active)

Question: What about the Potency [3] of the same compound?
Answer: 14.8 µM (active)

Question: What about the Potency [4] of the same compound?
Answer: 18.7 µM (active)

Question: What about the Potency [2] of the same compound?
Answer: 11.8 µM (active)

Question: What about the Potency [8] of the same compound?
Answer: inactive

Question: And the Potency [9]?
Answer: inactive

Question: For `CCc1ccc(OCc2ccccc2C(=O)Nc2ccc3nc(C)cc(N)c3c2)cc1`, which Potency [1] is on record?
Answer: 9.35 µM (active)

Question: And the Potency [3]?
Answer: 7.43 µM (active)

Question: And the Potency [4]?
Answer: 7.43 µM (active)

Question: And the Potency [2]?
Answer: 9.35 µM (active)

Question: What about the Potency [5] of the same compound?
Answer: 7.43 µM (active)

Question: What about the Potency [6] of the same compound?
Answer: 2.96 µM (active)

Question: And the Potency [7]?
Answer: 20.8 µM (active)

Question: And the Potency [8]?
Answer: 11.8 µM (active)

Question: What about the Potency [9] of the same compound?
Answer: 23.5 µM (active)

Question: Which Potency [3] does the source give for `O=C1NC(=O)C(=Cc2ccc(-c3ccc(F)cc3)o2)S1` here?
Answer: 23.5 µM (active)

Question: And the Potency [4]?
Answer: inactive

Question: What about the Potency [5] of the same compound?
Answer: inactive

Question: What about the Potency [6] of the same compound?
Answer: inactive

Question: And the Potency [7]?
Answer: inactive

Question: And the Potency [9]?
Answer: inactive

Question: For `O=C1C[C@@H](c2ccc(O)cc2)Oc2cc(O)cc(O)c21`, which Potency [3] is on record?
Answer: inactive

Question: What about the Potency [4] of the same compound?
Answer: 13.2 µM (active)

Question: What about the Potency [2] of the same compound?
Answer: inactive

Question: What about the Potency [5] of the same compound?
Answer: inactive

Question: What about the Potency [6] of the same compound?
Answer: inactive

Question: What about the Potency [7] of the same compound?
Answer: inactive

Question: And the Potency [8]?
Answer: inactive

Question: And the Potency [9]?
Answer: inactive

Question: For `CCS(=O)(=O)N1CC(CC#N)(n2cc(-c3ncnc4[nH]ccc34)cn2)C1`, which Potency [5] is on record?
Answer: inactive

Question: What about the Potency [7] of the same compound?
Answer: inactive

Question: For `CC(=NNC(=S)N1CCC1)c1ccccn1`, which Potency [3] is on record?
Answer: 0.0053 µM (active)

Question: What about the Potency [6] of the same compound?
Answer: 16.6 µM (active)

Question: What about the Potency [7] of the same compound?
Answer: 0.0415 µM (active)

Question: And the Potency [9]?
Answer: 0.0209 µM (active)

Question: What does the source list for `Oc1ccc(C2=Cc3ccc(O)cc3OC2)cc1`?
Answer: Potency [1]: 5.9 µM (active); Potency [3]: 3.72 µM (active); Potency [4]: 6.62 µM (active); Potency [2]: 2.64 µM (active); Potency [5]: 9.35 µM (active) and 6.51 µM (active); Potency [6]: 10.5 µM (active); Potency [7]: 7.39 µM (active); Potency [9]: 5.26 µM (active)
